How the values were obtained:
[1] = molecular target: Protein kinase C gamma type (Homo sapiens) (UniProt P05129); settings: at 1 µM;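 further: each value is an averaged percent inhibition of the enzyme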
[2] = molecular target: T1, Protein kinase C iota type (Homo sapiens) (UniProt P41743); settings: at 0.1 µM
T1 sequence (whole entry): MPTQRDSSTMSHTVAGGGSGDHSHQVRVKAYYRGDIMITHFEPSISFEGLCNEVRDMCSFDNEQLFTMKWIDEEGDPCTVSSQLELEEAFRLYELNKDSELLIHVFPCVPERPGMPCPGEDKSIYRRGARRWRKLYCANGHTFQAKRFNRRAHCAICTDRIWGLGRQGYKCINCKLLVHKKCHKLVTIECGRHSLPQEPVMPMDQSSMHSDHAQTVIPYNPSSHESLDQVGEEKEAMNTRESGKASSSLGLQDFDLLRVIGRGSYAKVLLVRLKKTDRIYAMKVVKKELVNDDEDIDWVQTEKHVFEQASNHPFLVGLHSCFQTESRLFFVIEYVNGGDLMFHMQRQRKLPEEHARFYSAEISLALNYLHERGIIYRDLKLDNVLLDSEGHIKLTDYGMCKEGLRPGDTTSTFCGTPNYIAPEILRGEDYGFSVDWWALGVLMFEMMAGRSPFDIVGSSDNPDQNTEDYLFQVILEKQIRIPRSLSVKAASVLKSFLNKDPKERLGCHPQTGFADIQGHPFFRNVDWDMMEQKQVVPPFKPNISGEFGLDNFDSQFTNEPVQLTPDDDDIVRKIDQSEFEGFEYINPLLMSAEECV

[3] = molecular target: T1, Protein kinase C iota type (Homo sapiens); settings: at 1 µM
[4] = molecular target: Protein kinase C theta type (Homo sapiens) (UniProt Q04759); settings: at 0.1 µM
[5] = molecular target: Protein kinase C theta type (Homo sapiens) (UniProt Q04759); settings: at 1 µM
[6] = molecular target: Protein kinase C beta type (Homo sapiens) (UniProt P05771); settings: at 0.1 µM
[7] = molecular target: Protein kinase C beta type (Homo sapiens) (UniProt P05771); settings: at 1 µM
[8] = molecular target: T2, Serine/threonine-protein kinase D1 (Homo sapiens) (UniProt Q15139); settings: at 0.1 µM
T2 sequence (whole entry): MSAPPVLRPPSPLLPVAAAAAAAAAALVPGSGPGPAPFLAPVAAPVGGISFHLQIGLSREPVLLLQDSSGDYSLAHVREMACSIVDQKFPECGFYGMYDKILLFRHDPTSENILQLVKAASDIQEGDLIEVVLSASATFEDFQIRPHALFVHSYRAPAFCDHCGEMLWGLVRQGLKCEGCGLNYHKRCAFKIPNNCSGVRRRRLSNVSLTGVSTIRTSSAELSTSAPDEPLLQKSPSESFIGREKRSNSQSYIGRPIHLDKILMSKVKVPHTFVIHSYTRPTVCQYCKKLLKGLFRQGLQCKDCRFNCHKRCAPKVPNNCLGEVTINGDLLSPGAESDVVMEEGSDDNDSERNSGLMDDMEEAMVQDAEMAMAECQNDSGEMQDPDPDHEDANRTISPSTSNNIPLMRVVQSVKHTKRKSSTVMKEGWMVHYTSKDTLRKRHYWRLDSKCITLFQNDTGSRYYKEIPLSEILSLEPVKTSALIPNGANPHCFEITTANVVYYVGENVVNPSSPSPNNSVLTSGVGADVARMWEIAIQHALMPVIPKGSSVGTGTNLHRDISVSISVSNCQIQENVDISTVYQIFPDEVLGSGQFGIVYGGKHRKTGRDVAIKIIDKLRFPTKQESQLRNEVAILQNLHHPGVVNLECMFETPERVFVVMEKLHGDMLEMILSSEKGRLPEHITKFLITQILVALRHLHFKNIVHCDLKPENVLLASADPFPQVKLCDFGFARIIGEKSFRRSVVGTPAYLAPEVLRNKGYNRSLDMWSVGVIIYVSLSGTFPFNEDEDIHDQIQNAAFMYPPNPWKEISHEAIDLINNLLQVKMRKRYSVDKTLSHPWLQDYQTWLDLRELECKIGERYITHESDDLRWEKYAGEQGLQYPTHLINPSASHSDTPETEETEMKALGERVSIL

[9] = molecular target: T2, Serine/threonine-protein kinase D1 (Homo sapiens); settings: at 1 µM
[10] = molecular target: T3, Serine/threonine-protein kinase D2 (Homo sapiens) (UniProt Q9BZL6); settings: at 0.1 µM
T3 sequence (whole entry): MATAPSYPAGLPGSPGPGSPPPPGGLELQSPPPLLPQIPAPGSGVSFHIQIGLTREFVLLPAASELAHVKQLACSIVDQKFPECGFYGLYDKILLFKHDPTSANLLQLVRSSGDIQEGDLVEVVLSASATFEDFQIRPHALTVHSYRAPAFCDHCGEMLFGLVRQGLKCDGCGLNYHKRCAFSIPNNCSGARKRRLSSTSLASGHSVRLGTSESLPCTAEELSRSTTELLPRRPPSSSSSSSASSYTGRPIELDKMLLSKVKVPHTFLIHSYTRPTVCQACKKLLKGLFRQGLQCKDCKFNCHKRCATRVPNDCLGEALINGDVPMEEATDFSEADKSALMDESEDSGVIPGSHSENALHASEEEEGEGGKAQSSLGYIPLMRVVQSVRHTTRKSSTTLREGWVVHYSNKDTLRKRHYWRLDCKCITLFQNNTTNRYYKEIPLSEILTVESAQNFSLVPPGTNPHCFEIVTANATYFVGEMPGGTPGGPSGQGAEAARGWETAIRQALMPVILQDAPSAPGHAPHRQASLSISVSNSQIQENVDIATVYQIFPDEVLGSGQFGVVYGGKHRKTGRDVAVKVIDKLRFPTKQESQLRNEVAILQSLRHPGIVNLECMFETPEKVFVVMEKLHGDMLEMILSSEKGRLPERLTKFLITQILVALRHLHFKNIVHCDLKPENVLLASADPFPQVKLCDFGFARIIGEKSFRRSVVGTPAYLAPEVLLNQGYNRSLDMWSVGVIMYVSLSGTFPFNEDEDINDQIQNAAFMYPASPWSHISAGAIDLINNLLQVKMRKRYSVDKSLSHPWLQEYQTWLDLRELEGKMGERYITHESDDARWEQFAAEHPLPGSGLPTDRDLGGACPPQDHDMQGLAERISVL

[11] = molecular target: T3, Serine/threonine-protein kinase D2 (Homo sapiens); settings: at 1 µM
[12] = molecular target: T4, Serine/threonine-protein kinase D3 (Homo sapiens) (UniProt O94806); settings: at 0.1 µM
T4 sequence (whole entry): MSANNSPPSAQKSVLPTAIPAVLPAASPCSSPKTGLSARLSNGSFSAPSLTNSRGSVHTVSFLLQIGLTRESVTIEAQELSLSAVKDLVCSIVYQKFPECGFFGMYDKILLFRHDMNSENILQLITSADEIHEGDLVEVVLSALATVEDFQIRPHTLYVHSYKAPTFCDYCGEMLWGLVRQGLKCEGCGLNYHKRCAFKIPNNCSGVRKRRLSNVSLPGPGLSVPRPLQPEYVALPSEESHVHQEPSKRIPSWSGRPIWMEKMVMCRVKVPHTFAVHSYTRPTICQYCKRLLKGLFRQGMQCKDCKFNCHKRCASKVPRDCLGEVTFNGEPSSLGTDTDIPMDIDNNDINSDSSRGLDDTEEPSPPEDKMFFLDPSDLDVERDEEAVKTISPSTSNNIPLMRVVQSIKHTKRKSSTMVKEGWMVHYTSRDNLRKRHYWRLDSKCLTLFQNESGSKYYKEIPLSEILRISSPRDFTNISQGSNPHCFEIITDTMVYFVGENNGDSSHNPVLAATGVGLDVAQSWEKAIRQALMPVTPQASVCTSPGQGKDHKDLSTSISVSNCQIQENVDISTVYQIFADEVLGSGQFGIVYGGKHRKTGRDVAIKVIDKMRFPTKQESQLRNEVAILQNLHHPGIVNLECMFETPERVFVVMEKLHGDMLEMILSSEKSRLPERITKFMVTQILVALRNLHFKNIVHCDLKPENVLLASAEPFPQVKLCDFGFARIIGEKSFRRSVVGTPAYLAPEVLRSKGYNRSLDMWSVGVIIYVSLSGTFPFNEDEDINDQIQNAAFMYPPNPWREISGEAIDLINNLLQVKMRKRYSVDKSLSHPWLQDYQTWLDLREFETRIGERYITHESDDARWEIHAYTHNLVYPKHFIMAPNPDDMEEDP

[13] = molecular target: T4, Serine/threonine-protein kinase D3 (Homo sapiens); settings: at 1 µM
[14] = molecular target: T5, cGMP-dependent protein kinase 1 (Homo sapiens) (UniProt Q13976); settings: at 0.1 µM
T5 sequence (whole entry): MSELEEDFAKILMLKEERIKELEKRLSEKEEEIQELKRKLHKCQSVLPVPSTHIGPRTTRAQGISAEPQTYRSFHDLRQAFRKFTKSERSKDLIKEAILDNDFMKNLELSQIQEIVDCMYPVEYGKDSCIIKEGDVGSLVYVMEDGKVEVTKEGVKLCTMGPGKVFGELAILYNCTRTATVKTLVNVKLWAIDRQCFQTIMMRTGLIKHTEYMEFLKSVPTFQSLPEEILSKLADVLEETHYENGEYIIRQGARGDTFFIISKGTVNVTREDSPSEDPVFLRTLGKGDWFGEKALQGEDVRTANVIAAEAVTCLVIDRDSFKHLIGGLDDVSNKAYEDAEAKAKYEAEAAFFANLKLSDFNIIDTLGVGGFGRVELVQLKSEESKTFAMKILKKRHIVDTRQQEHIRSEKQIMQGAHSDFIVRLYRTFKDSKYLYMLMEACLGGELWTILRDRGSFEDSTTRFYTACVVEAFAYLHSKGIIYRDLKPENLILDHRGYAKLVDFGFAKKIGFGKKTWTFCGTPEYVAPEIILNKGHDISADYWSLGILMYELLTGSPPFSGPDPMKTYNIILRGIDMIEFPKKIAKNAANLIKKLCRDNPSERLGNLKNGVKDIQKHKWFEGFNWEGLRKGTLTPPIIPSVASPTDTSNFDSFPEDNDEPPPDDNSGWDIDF

[15] = molecular target: T5, cGMP-dependent protein kinase 1 (Homo sapiens); settings: at 1 µM
[16] = molecular target: T6, cGMP-dependent protein kinase 2 (Homo sapiens) (UniProt Q13237); settings: at 0.1 µM
T6 sequence (whole entry): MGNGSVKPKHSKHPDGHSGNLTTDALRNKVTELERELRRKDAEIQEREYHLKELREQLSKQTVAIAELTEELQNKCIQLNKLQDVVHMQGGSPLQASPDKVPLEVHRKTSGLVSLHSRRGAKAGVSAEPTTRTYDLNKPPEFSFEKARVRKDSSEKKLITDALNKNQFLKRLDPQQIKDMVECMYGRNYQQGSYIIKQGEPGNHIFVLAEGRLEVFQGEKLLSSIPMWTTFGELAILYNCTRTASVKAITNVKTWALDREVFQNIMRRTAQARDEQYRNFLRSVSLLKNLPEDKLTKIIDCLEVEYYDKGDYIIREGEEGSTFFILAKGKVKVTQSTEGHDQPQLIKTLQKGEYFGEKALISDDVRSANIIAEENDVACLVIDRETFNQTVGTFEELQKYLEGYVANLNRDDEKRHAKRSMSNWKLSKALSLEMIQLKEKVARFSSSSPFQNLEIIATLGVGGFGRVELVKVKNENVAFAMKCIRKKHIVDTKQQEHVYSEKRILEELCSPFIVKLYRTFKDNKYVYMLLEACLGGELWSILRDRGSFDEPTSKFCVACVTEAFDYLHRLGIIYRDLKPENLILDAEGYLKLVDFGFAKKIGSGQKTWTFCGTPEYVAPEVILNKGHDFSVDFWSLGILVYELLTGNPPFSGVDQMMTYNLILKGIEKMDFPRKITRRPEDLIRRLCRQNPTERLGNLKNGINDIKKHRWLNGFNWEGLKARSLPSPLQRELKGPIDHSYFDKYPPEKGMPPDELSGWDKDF

[17] = molecular target: T6, cGMP-dependent protein kinase 2 (Homo sapiens); settings: at 1 µM
[18] = molecular target: T7, cAMP-dependent protein kinase catalytic subunit PRKX (Homo sapiens) (UniProt P51817); settings: at 0.1 µM
T7 sequence (whole entry): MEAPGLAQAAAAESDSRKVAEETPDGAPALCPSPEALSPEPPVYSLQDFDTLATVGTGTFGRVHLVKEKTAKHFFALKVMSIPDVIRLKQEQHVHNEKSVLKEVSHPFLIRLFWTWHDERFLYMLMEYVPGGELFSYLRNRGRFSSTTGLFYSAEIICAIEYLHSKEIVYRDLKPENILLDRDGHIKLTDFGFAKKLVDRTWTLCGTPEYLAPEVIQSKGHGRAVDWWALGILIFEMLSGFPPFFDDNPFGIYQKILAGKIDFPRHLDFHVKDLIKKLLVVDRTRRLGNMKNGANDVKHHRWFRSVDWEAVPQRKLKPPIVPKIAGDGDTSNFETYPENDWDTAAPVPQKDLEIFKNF

[19] = molecular target: T7, cAMP-dependent protein kinase catalytic subunit PRKX (Homo sapiens); settings: at 1 µM
[20] = molecular target: Rho-associated protein kinase 1 (Homo sapiens) (UniProt Q13464); settings: at 0.1 µM;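 further: values are mean percent inhibition of ROCK1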
Sequence of Rho-associated protein kinase 1 (Homo sapiens) (Q13464 2-1354 limits assumed): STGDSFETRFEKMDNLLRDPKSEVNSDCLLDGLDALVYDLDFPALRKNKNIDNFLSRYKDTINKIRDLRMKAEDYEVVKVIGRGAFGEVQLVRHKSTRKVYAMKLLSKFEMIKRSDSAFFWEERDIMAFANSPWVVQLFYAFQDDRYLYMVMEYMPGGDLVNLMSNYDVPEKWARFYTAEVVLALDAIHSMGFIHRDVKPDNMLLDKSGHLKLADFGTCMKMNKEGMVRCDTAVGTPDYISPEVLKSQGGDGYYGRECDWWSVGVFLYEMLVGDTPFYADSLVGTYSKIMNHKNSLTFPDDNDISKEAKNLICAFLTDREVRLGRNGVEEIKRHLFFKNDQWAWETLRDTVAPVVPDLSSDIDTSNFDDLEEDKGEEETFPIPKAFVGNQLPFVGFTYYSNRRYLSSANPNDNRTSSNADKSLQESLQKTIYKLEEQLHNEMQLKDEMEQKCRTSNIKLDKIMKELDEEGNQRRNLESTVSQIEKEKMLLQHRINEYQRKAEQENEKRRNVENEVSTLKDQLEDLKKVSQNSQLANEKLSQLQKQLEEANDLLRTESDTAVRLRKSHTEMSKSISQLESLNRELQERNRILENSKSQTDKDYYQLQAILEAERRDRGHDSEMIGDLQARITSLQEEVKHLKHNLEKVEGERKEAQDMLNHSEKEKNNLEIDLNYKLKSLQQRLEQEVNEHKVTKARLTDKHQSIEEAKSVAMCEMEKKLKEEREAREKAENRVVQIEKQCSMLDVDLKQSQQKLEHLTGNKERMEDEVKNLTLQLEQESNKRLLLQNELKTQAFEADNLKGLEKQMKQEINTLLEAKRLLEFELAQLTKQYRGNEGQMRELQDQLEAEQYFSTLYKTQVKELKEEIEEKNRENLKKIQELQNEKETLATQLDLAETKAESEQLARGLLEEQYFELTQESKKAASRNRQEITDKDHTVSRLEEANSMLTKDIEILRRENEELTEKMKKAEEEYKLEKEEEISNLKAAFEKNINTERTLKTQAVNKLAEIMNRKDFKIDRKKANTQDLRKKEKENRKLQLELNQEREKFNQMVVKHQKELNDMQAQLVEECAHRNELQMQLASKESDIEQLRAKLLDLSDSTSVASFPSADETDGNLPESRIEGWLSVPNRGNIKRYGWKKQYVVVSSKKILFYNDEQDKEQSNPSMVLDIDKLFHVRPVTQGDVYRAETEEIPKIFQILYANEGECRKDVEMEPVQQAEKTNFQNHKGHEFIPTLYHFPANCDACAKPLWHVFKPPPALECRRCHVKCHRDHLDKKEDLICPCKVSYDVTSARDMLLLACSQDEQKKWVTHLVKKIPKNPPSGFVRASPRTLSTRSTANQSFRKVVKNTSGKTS

Sequence of Protein kinase C theta type (Homo sapiens) (Q04759 whole entry, looked up): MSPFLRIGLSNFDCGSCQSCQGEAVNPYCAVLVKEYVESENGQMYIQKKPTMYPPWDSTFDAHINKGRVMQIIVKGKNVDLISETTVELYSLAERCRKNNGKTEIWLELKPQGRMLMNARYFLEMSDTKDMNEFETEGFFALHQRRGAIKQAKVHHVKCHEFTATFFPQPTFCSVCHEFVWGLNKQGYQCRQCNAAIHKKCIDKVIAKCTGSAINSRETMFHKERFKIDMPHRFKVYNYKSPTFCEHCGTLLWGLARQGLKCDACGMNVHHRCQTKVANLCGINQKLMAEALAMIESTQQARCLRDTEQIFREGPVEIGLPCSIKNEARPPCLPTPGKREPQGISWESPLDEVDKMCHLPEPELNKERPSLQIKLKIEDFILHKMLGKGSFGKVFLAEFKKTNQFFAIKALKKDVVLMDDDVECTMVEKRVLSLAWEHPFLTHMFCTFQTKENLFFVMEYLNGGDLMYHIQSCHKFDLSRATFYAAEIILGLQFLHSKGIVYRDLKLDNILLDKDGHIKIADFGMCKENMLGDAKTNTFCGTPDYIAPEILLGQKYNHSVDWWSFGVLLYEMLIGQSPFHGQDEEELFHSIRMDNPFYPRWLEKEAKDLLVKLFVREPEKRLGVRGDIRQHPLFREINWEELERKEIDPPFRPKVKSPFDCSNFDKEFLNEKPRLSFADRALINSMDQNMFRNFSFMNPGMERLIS
Sequence of Protein kinase C beta type (Homo sapiens) (P05771 2-671 limits assumed): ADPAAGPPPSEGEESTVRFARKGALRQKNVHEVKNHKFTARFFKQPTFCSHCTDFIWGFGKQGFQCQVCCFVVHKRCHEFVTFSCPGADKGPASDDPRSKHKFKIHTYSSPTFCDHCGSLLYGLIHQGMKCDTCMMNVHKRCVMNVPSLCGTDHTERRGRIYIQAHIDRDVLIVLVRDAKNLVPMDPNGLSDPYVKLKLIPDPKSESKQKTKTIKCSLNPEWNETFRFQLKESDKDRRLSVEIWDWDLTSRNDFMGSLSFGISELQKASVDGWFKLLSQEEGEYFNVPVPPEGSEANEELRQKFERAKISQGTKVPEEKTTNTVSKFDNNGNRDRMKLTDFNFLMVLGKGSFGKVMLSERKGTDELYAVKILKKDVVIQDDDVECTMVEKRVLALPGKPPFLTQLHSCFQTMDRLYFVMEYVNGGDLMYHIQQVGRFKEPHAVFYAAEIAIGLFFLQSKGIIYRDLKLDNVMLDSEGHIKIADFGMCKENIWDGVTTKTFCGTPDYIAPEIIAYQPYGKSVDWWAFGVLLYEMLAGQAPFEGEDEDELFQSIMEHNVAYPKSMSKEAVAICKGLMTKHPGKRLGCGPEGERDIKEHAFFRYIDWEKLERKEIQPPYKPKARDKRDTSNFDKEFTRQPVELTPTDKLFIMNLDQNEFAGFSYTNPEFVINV

SMILES | inhibition [1] | inhibition [2] | inhibition [3] | inhibition [4] | inhibition [5] | inhibition [6] | inhibition [7] | inhibition [8] | inhibition [9] | inhibition [10] | inhibition [11] | inhibition [12] | inhibition [13] | inhibition [14] | inhibition [15] | inhibition [16] | inhibition [17] | inhibition [18] | inhibition [19] | inhibition [20]
CN1CCN(C(=O)c2ccc(NC(=O)Nc3ccc(N(C)c4ccnc(Nc5ccc(CS(C)(=O)=O)cc5)n4)cc3)cc2)CC1 | 2.89% | -0.67% | -0.1% | 1.17% | 1.43% | 1.51% | 2.4% | 2.19% | 6.28% | 2.12% | 3.43% | 1.06% | 3.69% | 1.76% | 3.23% | 1.26% | 1.71% | 1.71% | 0.77% | 2.82%
O=S(=O)(CCOCc1ccc(-c2ccc3ncnc(Nc4ccc(OCc5cccc(F)c5)c(Cl)c4)c3c2)o1)c1ccccc1 | 1.98% | 0.8% | 0.31% | 0.62% | 0.48% | 0.96% | 1.53% | 1.15% | 2.02% | 1.72% | 2.14% | 1.07% | 1.96% | 1.36% | 2.37% | 1.18% | 2.63% | 1.21% | 1.09% | 1.34%
[O-][S+]1CCN(Cc2ccc(-c3ccc4ncnc(Nc5ccc(OCc6ccccc6)c(Cl)c5)c4c3)o2)CC1 | 3.28% | 1.72% | 1.88% | 1.06% | 1.03% | 0.97% | 2.88% | 1.74% | 2.75% | 1.16% | 1.77% | 1.61% | 2.2% | 1.79% | 0.53% | 0.97% | 2.95% | 1.3% | 1.17% | 0.9%
